Screens deposited in PubChem by National Center for Advancing Translational Sciences (NCATS).
VACV mCherry inh: vaccinia inhibition (mCherry reporter). Vaccinia virus mCherry reporter infection, fluorescence. Potency, µM (series often up to 36.5 µM), for the others: at the top dose activity change, negative = inhibition, hits mostly inhibitors. 310,000 compounds, 0.63% hits. AID 720579; calls by dose curve; tested in A549 cells; also: potency is read from the fitted curve at half-maximal effect; nearly all actives have a fitted effect of over 35% in size
HCMV antiviral: inhibitors of human cytomegalovirus; HFF cells, HCMV-luciferase reporter, 72 h; stronger effect = lower value; 410,000 compounds, 4.5% hits; activity change, negative = inhibition, % at 57.5 µM; in the data active = activity change below about -60%; inconclusive = no clear call, values can overlap the other calls; inactive = above about -39%
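After 16 h attachment at 37C, HFF cells received test compound and HCMV-luciferase (1 PFU/cell); reporter luminescence read 72 h later, data normalized against buffer-only and known inhibitor Salinomycin.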
VACV Venus inh: inhibitors of vaccinia virus (Venus reporter); Vaccinia virus Venus reporter expression, fluorescence; Potency, µM (top dose mostly 36.5 µM), for the others: at the highest dose activity change, negative = inhibition, hits mostly inhibitors; 330,000 compounds, 0.46% hits; calls by dose curve; tested in A549 cells; also: potency is read from the fitted curve at half-maximal effect; nearly all actives have a fitted effect of over 30% in size
HCV inh: blocks hepatitis C virus | Huh7.5.1 HCVcc-Cre infection, luciferase reporter, 44 h | 340,000 compounds, 3.4% hits | Potency, µM (highest dose often 41.8 µM), for the others: at the highest dose activity change, negative = inhibition, most hits filed as inhibitors; active = well fitted inhibition curve with a large enough effect; inconclusive = small, poorly fitted or top-dose-only effect, or another doubt; inactive = no such curve, though single readings can be large or run the other way; also: potency is read from the fitted curve at half-maximal effect
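Antiviral activity was scored by luciferase reporter output from cells infected with HCVcc-Cre (~0.5 moi) in presence of compound, 44 h infection period, cells seeded 1,000/well 4 h prior.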
FMDV inh: antivirals against foot and mouth disease virus | FMDV antiviral cell-based qHTS | Potency, µM (top dose mostly 57.9 µM), without a hit: top-dose activity change, negative = inhibition, usual class: inhibitors | 410,000 compounds, 1.2% hits | AID 1159524; calls by dose curve; tested in HEK293T cells; also: read-out not given here; potency is read from the fitted curve at half-maximal effect; nearly all actives have a fitted effect of over 45% in size
* marks the source's active call; other numbers are inactive results; i = inactive; u = inconclusive; x = no result shown; [ ] = another dose, or the depositor's remark. Rows were chosen to be rich in hits. Some 7.3% of all compounds tested hit in one or more screens of this group. % is scaled to controls: 0 for no effect and ±100 for the full control effect.

SMILES	VACV mCherry inh	HCMV antiviral	VACV Venus inh	HCV inh	FMDV inh
COC(=O)[C@H]1[C@H](CO)[C@H]2Cn3c(ccc(Br)c3=O)[C@H]2N1Cc1ccccc1Cl	x	7	x	x	x
COc1cc(/C=C2\SC(=O)NC2=O)ccc1Oc1ccc([N+](=O)[O-])cc1[N+](=O)[O-]	-24%	-75*	-5%	-5%	-3%
Cn1nnc2c(NCc3c(F)cccc3F)ncnc21	-15%	-15	-9%	x	2%
O=C(/C=C/c1ccc(Cl)cc1)c1cccnc1	u	-8	u	12%	-7%
CCOc1ccc(CCNC(=O)C2CCCN(c3nnc(C)c4c(C)n(-c5ccccc5)nc34)C2)cc1 (centres undefined)	-18%	u	-14%	x	-16%
CCn1ccc2cc(S(=O)(=O)N3CCCN(C(=O)NCC(C)C)CC3)ccc21	-9%	9	10%	x	-26%
CCn1cc(C(=O)NCCc2ccc(Cl)cc2)c(=O)c2cc(S(=O)(=O)N3CCC(C)CC3)ccc21	-30%	16	-13%	x	-7%
O=C(Cn1ccc(NC(=O)OCc2ccccc2)nc1=O)NCc1ccc2[nH]ccc2c1	i	1	-16%	-1%	-23%
Cc1cc(SCC(=O)N/N=C/c2ccccc2C(=O)O)c(C)cc1Br	i	-18	-7%	-12%	-5%
O=C(CC1SCCNC1=O)NCc1ccccc1 (centres undefined)	u	-9	-4%	x	-7%
CC(C)NC(=O)c1ccc(N(Cc2ccc(Cl)cc2)S(C)(=O)=O)cc1	i	17	0%	-3%	-8%
CC(=O)c1cccc(Oc2cc(NN3CCCCC3)c([N+](=O)[O-])cc2[N+](=O)[O-])c1	u	-37	u	8.9µM*	-4%
Clc1ccc(CSc2nnc(Cn3cnc4ccccc43)o2)cc1	-27%	-81*	u	u	u
Cc1ccc(S(=O)(=O)c2cnc(SCC(=O)Nc3ccccc3C(F)(F)F)[nH]c2=O)cc1C	5%	15	10%	x	-10%
O=C(NC1CCN(Cc2ccccc2)C1)c1cc(COc2ccc(F)cc2F)on1 (centres undefined)	x	-102*	x	-17%	-10%
COc1cccc(N(C(=O)c2cccs2)c2nc3ccccc3s2)c1	x	-101*	-15%	u	23%
CC(=O)Nc1ccc2nc3c(=O)n(C)c(=O)n(C)c3nc2c1C	2%	1	14%	x	-6%
CN(C)S(=O)(=O)Oc1ccccc1C(=O)Nc1cccc(C(F)(F)F)c1	i	30	-16%	-10%	-21%
Cc1nnc(CN(C)C(=O)c2cc(COc3ccc(F)cc3Cl)on2)o1	-6%	x	-3%	17%	48%
CC(C)(C)S(=O)N1Cc2cc(CO)ccc2[C@@H]1CCO (some centres undefined)	i	28	-1%	26%	-12%
Cc1ccc(/C=[N+](\[O-])c2ccccc2C)o1	x	-98*	x	11%	4%
Cc1ccc(C)c(S(=O)(=O)N2CCN(C(=O)Cc3ccsc3)CC2)c1	-9%	14	-19%	x	4.5µM*
O=C(CSc1nc2ccccc2[nH]1)Nc1c(F)cccc1F	-19%	-85*	-18%	u	15%
Cc1ccc(-c2c[n+](Cc3cccc(Cl)c3)c3n2CCC3)cc1	-24%	-86*	-23%	-26%	u
COCCN=C1NN=C(c2ccc(NC(C)=O)cc2)CS1	-13%	-67*	-8%	28%	51%
SMILES	VACV mCherry inh	HCMV antiviral	VACV Venus inh	HCV inh	FMDV inh
CCOc1ccc(CN(C)C(=O)c2ccc(S(=O)(=O)N(C)c3ccccc3OC)cc2)cc1	x	u	x	11µM*	22µM*
O=[N+]([O-])c1ccccc1CNc1ccc(NCc2ccccc2[N+](=O)[O-])cc1	x	-74*	x	x	x
O=C(Nc1nc(-c2ccc(S(=O)(=O)N3CCCCCC3)cc2)cs1)c1cccs1	-2%	-10	-30%	u	10µM*
COc1ccc(OCc2nnc(SCC(=O)Nc3ccccc3Cl)o2)cc1	5%	23	0%	15%	6%
Cc1ccc(OCC(=O)NC(=S)Nc2cccc(NC(=O)c3ccc(Cl)cc3Cl)c2)cc1	-26%	-73*	-10%	-25%	0%
O=C(CNC(=O)c1ccccc1F)N/N=C/c1cc(Br)ccc1OC(=O)/C=C/c1ccco1	u	-83*	-25%	6.3µM*	-17%
O=C(c1ccccc1)c1ccc(C(=O)N2CCN(c3ccc(O)cc3)CC2)cc1	x	-78*	x	-3%	-2%
COC(=O)N1CCC2(CCN(Cc3nccs3)CC2)CC1	x	x	x	x	-10%
O=C(N[C@H]1CC[C@@]23CCCN2C(=O)CCC[C@H]3[C@H]1Cc1ccccc1)C1CCC1	x	12	x	x	x
CN(C)CCOc1ccc2c(c1)C(=O)C(=Cc1ncc([N+](=O)[O-])n1C)C2	u	-98*	u	x	-5%
COc1ccc(C(=O)n2nc(-c3ccco3)nc2NCc2cccs2)cc1	-9%	30	-13%	x	28%
Cc1ccc2nc(Cl)c(C3CC(c4cccs4)=NN3S(C)(=O)=O)cc2c1 (centres undefined)	x	-60*	x	-3%	42%
Cc1c(N=Nc2c(-c3ccc([N+](=O)[O-])cc3)[nH]n(C(N)=S)c2=O)cccc1[N+](=O)[O-]	u	-96*	-14%	8.9µM*	u
CSc1ncccc1C(=O)NCc1ccc(C)cc1	u	-27	10µM*	6%	3%
COC(=O)CCC(C(=O)CN1C(=O)c2ccccc2C1=O)N1C(=O)c2ccccc2C1=O (centres undefined)	-12%	33	-6%	1%	-5%
COC(=O)C1CCN(C(=O)c2oc3c(Cl)cc(C)cc3c2C)CC1	x	17	x	-22%	58%
CCN(c1ccccc1)S(=O)(=O)c1ccc(OC)c(NC(=O)Cc2ccc(F)cc2)c1	x	-14	x	u	11%
COc1cccc(Nc2nc(-c3sc(C)nc3C)cs2)c1	x	10	x	5µM*	-14%
COC(=O)CSc1ncnc2scc(-c3ccccc3)c12	-15%	-29	-20%	-15%	7%
O=C(c1ccc(F)cc1)C(CN1CCOCC1)c1ccccc1 (centres undefined)	14µM*	-77*	13µM*	11µM*	8.9µM*
COc1ccc(-c2cc(C(F)(F)F)nc(SCCC(=O)Nc3ccc(OC)c(OC)c3)n2)cc1	-7%	u	1%	x	0%
Cc1cc(SCC(=O)N/N=C/c2ccc(O)cc2O)c(C)cc1Br	x	-83*	x	u	u
